{
  "source": "PubChem BioAssay",
  "note": "Active and inactive are the calls of the source. Cut-off read from the data, not from the text of the source: active = fold change permeability below about 0.7 or above about 1.3; inactive = in between.",
  "data": [
    {"assay": "compounds altering in vitro BBB leakiness – cell-based, FITC-avidin fluorescence, HTS, primary screen (AID 1963498); note: test concentration not given here", "details": "brain endothelial barrier, actives lie on both sides", "values": [
      {"compound": "CC(C)Oc1cccnc1N(C)C1CCN(Cc2ccccc2)CC1", "fold change permeability": "1.5 (active)"},
      {"compound": "S=C(NC1CCCCC1)N1CCC(c2cnc[nH]2)CC1", "fold change permeability": "1.6 (active)"},
      {"compound": "COc1ccccc1N1CCNCC1", "fold change permeability": "0.9 (inactive)"},
      {"compound": "CCCCc1ccc(C(=O)O)nc1", "fold change permeability": "0.8 (inactive)"},
      {"compound": "CC1OC1P(=O)(O)O", "note": "(stereo not drawn)", "fold change permeability": "1.1 (inactive)"},
      {"compound": "CC(C)[C@H]1CN[C@H](C(=O)O)[C@H]1CC(=O)O", "fold change permeability": "1.1 (inactive)"},
      {"compound": "CNc1ccc2oc(C[C@H]3O[C@@]4(CC[C@H]3C)O[C@H]([C@H](C)C(=O)c3ccc[nH]3)[C@H](C)C[C@H]4C)nc2c1C(=O)O", "fold change permeability": "1.2 (inactive)"},
      {"compound": "NC(=O)CI", "fold change permeability": "1.2 (inactive)"},
      {"compound": "CN1C(=O)CCS(=O)(=O)C1c1ccc(Cl)cc1", "note": "(stereo not drawn)", "fold change permeability": "1.3 (active)"},
      {"compound": "CC(N)[C@H](O)c1ccc(O)c(O)c1", "note": "(stereo partly drawn)", "fold change permeability": "1 (inactive)"},
      {"compound": "C#C[C@]1(O)CC[C@H]2[C@@H]3CCC4=Cc5nc6nc7ccccc7n6cc5C[C@]4(C)[C@H]3CC[C@@]21C", "fold change permeability": "1.8 (active)"},
      {"compound": "N#Cc1ccc(N2CCN(C(=O)COc3ccc4[nH]cc(CCN)c4c3)CC2)cc1", "fold change permeability": "1 (inactive)"},
      {"compound": "NC(Cc1cc(O)c(O)cc1O)C(=O)O", "note": "(stereo not drawn)", "fold change permeability": "0.9 (inactive)"},
      {"compound": "O=C(CCCN1CCC2(CC1)C(=O)NCN2c1ccccc1)c1ccc(F)cc1", "fold change permeability": "1 (inactive)"},
      {"compound": "Cc1cc([C@@H]2CCCN2C)on1", "fold change permeability": "1.1 (inactive)"},
      {"compound": "CCn1cc(C(=O)O)c(=O)c2ccc(C)nc21", "fold change permeability": "0.9 (inactive)"},
      {"compound": "O=P(O)(O)C(O)(Cc1cnc2ccccn12)P(=O)(O)O", "fold change permeability": "0.8 (inactive)"},
      {"compound": "C[N+]1(C)C2CCC1CC(OC(=O)C(CO)c1ccccc1)C2", "note": "(stereo not drawn)", "fold change permeability": "1.1 (inactive)"}
    ]}
  ]
}
